FBW7 act: activators of human E3 ligase FBW7. 650,000 compounds, 0.13% hits. AlphaScreen FBW7–phospho-cyclin E peptide binding, activator screen. Q969H0. normalized activity (activation), % at 26.1 µM; in the data active means normalized activity above about 1.9%;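 further: purified mutant Fbw7 with reduced substrate affinity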
TEAD-YAP inh: TEAD-YAP interaction inhibition. HEK-TIYL cells, TEAD-Gal4/YAP UAS-luciferase luminescence. inhibition, % at 9.12 µM. 640,000 compounds, 1.4% hits. AID 1259422; in the data active means inhibition above about 32%;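 further: 0% = median of test compound wells and 100% = reference inhibitor wells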
MITF primary: inhibitors of human MITF; inhibition, % at 2.6 µM; O75030; AlphaScreen MITF homodimerization, bead proximity signal; 650,000 compounds, 0.91% hits; in the data active means inhibition above about 50%;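 further: 0% = vehicle wells with protein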
GPR151 ag: activators of human GPR151; Q8TDV0; PathHunter beta-arrestin GPR151 cells, luminescence; activation, % at 11.2 µM; 650,000 compounds, 1% hits; in the data active means activation above about 4.9%;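 further: 0% = median of compound wells and 100% = cells with positive control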
Target sequence (Q8TDV0 whole entry, looked up): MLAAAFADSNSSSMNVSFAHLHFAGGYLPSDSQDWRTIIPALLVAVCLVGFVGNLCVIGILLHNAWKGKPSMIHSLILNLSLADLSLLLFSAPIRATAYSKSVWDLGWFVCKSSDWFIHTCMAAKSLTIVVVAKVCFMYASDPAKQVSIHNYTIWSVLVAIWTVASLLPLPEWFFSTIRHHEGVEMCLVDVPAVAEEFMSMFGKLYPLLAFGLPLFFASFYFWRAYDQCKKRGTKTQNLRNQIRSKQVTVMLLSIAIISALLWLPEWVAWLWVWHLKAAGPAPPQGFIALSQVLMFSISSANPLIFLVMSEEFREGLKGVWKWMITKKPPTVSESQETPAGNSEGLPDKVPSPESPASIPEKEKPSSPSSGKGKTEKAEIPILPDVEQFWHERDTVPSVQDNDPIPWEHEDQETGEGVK
* hit, by the source's call; x = not tested or not shown. Only some compounds are listed: those with a hit (about 3.4% of all), similar ones and a draw of the others.

SMILES	FBW7 act	TEAD-YAP inh	MITF primary	GPR151 ag
COc1ccc(OC)c(C2C=C(c3ccc(C)cc3)Nc3ncnn32)c1 (stereo unspecified)	0	66*	-1	-1
COc1ccc2nc3cc(Cl)ccc3[n+]([O-])c2c1	0	-36	-1	-2
COc1ccccc1OCCOc1ccc(C=O)cc1	0	-2	6	-1
COc1ccc(CCNCc2ccc(-n3ccnc3)cc2)cc1	0	-1	36	-1
O=C(Nc1ncc([N+](=O)[O-])s1)c1ccc(Br)cc1F	0	85*	-5	-12
COc1ccc(S(=O)(=O)NCC2CCCN(Cc3ccc(F)cc3Cl)C2)cc1 (stereo unspecified)	0	-6	-14	1
O=C(/C=C/c1ccc(Br)cc1)Nn1c(-c2cccc([N+](=O)[O-])c2)nc2ccccc2c1=O	0	-2	-7	0
CC(Nc1ncnc2sccc12)c1ccccc1 (stereo unspecified)	0	53*	-4	3
c1cc(-n2cnc3c(NCCN4CCOCC4)nc(N4CCOCC4)nc32)cs1	0	56*	0	-1
CCc1cc2cc3c(cc2nc1SCC(=O)NNC(=O)c1ccco1)OCCO3	0	-11	10	1
C=C(C)CNC(=S)Nc1sc2c(c1C(=O)OCC)CCC(C(C)(C)C)C2 (stereo unspecified)	0	-23	1	1
COc1ccc(N2C(=O)CC(SCCN)C2=O)cc1 (stereo unspecified)	2.5*	-29	27	-1
Cc1ccc(S(=O)(=O)N(C)CC(=O)Nc2ccccc2C(F)(F)F)cc1	0	-3	-12	-1
O=C(Nc1ccc(Oc2cccnc2)cc1)C1CCN(Cc2ccc(F)cc2)CC1	0	6	-5	0
Cc1onc(-c2ccccc2Cl)c1C(=O)Nc1ccc(F)cc1F	0	5	-1	-1
CC(C)n1cnc2c(NCc3nc4ccccc4[nH]3)nc(N3CCOCC3)nc21	0	79*	-2	-1
CCOC(=O)CNC(=O)c1ccc(C(C)C)cc1	0	48*	4	-2
Cc1ccc(C(=O)Nc2ncc(Cc3cccc(Cl)c3)s2)cc1	1	11	20	0
Cc1nc2ccc(NC(=O)c3ccc(S(=O)(=O)N(C)C)cc3)cc2c(=O)n1-c1ccc(Cl)cc1	0	38*	19	0
CN1CCN(c2cc(-c3ccncc3)nc(-c3ccncc3)n2)CC1	0	38*	11	-2
C=CCN(c1ccccc1)S(=O)(=O)c1ccc(F)c(C(=O)Nc2ccc(C(C)C)cc2)c1	0	36*	16	1
O=C(N/N=C/c1cc(Br)ccc1O)c1ccc(F)cc1	0	76*	12	1
CC(C)CN(CC(C)C)C(=O)c1cc(S(=O)(=O)N2CCc3ccccc32)cn1C	0	2	18	0
CC1CCc2nc(/C(C#N)=C\c3ccco3)sc2C1 (stereo unspecified)	0	70*	-2	-1
C=CCC12CCC(=O)C=C1CCCC2=O (stereo unspecified)	0	-2	-3	0
SMILES	FBW7 act	TEAD-YAP inh	MITF primary	GPR151 ag
Cc1cc(NCc2nc3ccccc3[nH]2)nc(-c2ccccc2)n1	0	1	-6	0
COc1ccc(O)c(/C=N/NC(=S)Nc2cccc(C(=O)O)c2)c1	-1	6	104*	-2
C/C(=N\NC(=O)c1cc(C)nc2ccccc12)c1ccco1	0	45*	10	0
O=C1CN(C(=O)COc2cccc(Cl)c2)c2ccccc2N1	0	-2	0	-2
O=C(N/N=C/c1cc(Cl)cc(Br)c1O)c1ccccc1O	0	57*	27	1
O=C1CCCC2=C1C(c1ccc(O)c(Br)c1)C1=C(CCCC1=O)O2	0	45*	17	0
COc1cc(C(=O)NC(=S)Nc2cc(C(=O)O)ccc2C)cc(OC)c1OC	0	0	4	2
O=[N+]([O-])c1cccc(CN2CCN(Cc3cc(Br)ccc3O)CC2)c1	0	9	65*	0
CCOC(=O)C(C)n1cnc2sc(C)c(-c3ccc(F)cc3)c2c1=O (stereo unspecified)	0	-7	4	0
CCCCNC(=O)c1c(Cl)nc(Cl)c([N+](=O)[O-])c1Cl	0	45*	0	-1
Cc1ccc(Cc2cnc(NC(=O)/C=C/c3ccco3)s2)cc1	0	58*	5	2
CCN1C(=O)/C(=C/c2cc3c(cc2[N+](=O)[O-])OCO3)C(=O)NC1=S	0	3	74*	2
COC(=O)C1=C(C)NC2=C(C(=O)c3ccccc32)C1c1cc(Cl)c(OC)c(OC)c1 (stereo unspecified)	0	61*	14	-1
O=C(CCc1ccccc1)NN1C(=O)CCC1=O	0	-2	-2	0
CN(c1ccc(Br)cc1)S(=O)(=O)c1ccc2c(c1)oc(=O)n2C	0	34*	9	1
CCn1cc(-c2ccc3cnc(Nc4ccc(-n5cnc(N6CCOCC6)n5)cc4)nc3c2Cl)cn1	0	0	12	0
c1ccc(-n2cnc3c(NCCN4CCOCC4)nc(Nc4ccc(N5CCOCC5)cc4)nc32)cc1	0	59*	18	4
O=C(CSc1nc2ccsc2c(=O)n1-c1ccccc1)Nc1ccccc1Cl	0	7	2	1
O=C(Nc1nc(-c2ccccc2)cs1)c1ccc(S(=O)(=O)N2CCc3ccccc32)cc1	0	0	0	-2
COC(=O)c1c(C)oc2c1cc(NS(=O)(=O)c1ccccc1)c1ccccc12	0	4	0	2
c1cc(-c2ncc(-c3ccncn3)c(-c3ccncc3)n2)ccn1	0	14	0	0
O=C(O)c1cc(NC(=O)c2ccc(Cl)cc2Cl)cc(C(=O)O)c1	0	13	0	4
Cc1ccc(-n2c(O)c(C=Nc3ccc(S(=O)(=O)CCO)cc3)c(=O)[nH]c2=O)cc1	0	7	0	0
Cc1cc(O)ccc1C1CCCCC1	0	8	-1	0
Cc1cc(C)nc(SCc2ccccc2Cl)n1	2.2*	-12	18	-1
SMILES	FBW7 act	TEAD-YAP inh	MITF primary	GPR151 ag
COC(=O)c1cc(C)nc2c1C(=O)C(=O)C=C2N1CCOCC1	0	41*	9	1
CC(=O)Nc1ccc(Nc2nc(N3CCc4ccccc4C3)nc3c2ncn3-c2ccsc2)cc1	0	40*	10	-3
Cc1ccc(C(=O)c2cc([N+](=O)[O-])ccc2N2CCN(C)CC2)cc1	0	51*	18	0
Cc1ccc(C(=O)Nc2sc3c(c2C(=O)O)CCCCC3)cc1	0	83*	-3	-3
Cc1ccc2nc(C(F)(F)F)c(C#N)c(N)c2c1	0	45*	-10	-1
CCCOc1ccc(C(=O)NN)cc1OC	1	47*	15	-2

Compound activity: PubChem BioAssay, The Scripps Research Institute Molecular Screening Center
